From PubChem BioAssay AID1508600 (Functional Genomics Laboratory (NCATS/FGL), 2020)
The campaign covered roughly 53,000 sequences. About 3,700 (7%) were called active. The sample as a whole holds a higher share of actives than the screen did. Unmarked numbers belong to inactive results.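 How the source made its calls: active means gene knockdowns whose robust z-score for IL-1 alpha signal is at least 2 or at most -2, so actives lie on both sides; inactive means the rest.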

Experiment: Components of the Cytosolic LPS Sensing Pathway: Gene Identification via Genome-wide siRNA Screen;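 further: robust z of the log signal after scaling to non-targeting control siRNA wells of the plate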
Settings: RAW264.7 macrophages, IL-1a HTRF, actives lie on both sides, screened at 100 nM (by protocol), cells primed 5 h with Pam3CSK4 first
In short: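 Mouse macrophage line RAW264.7 is transfected with siRNA (100 nM final), grown 48h, primed with TLR ligand Pam3CSK4 5 h and given intracellular LipidA 24 h. IL-1a in supernatant is read by HTRF and viability by luminescence.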

Sequence	z-score
CCUGAAAUCCUGUAGCUACTT against Pgap3	1.35
GAACGUGCAGCUGACAGAGTT against Ppp1ca	-1.03
GGCUUUCCAGAAGACAGAATT against Cyp2s1	0.469
GCAAAUGGUGCAUACGUGATT against Slc35d1	0.211
CCAGACACGCAUUGCGAAATT against H2-M2	0.357
GCCUCUUCAAUCACAUUUATT against Atp6v0a4	3.27 (active)
CCUCUACAUCAGAGUAUGATT against Defb21	2.22 (active)
GCCAAGUGCUACAACAUCCTT against Ifitm5	-0.64
GGUCACCCUCAAGUACCCUTT against Thop1	-0.188
CCACCAUGACUGCAAAUGUTT against Olfr1469	-0.817
GGAACCUAUCCAAGAAGUATT against Ckap2	0.428
GGCAGCUAGAGAGAAUCCUTT against Akr1c12	-2.45 (active)
CGUGUGUGUUAUGAAUCAATT against Tmem161a	0.984
GGCCCUUCCAGAAGAUACATT against Speer3	-1.1
GCCUAUUUCCGUGAACCCGTT against Mgmt	-1.04
GCCUAACAAUAGUGGAAUUTT against Ms4a13	2.76 (active)
GGCCUUUACACGUGAGUCUTT against Zfp420	-0.864
GGACGUGGAAAACCACAGUTT against Nphp4	0.0474
GGUUCUUGUUUUUACCCGCTT against Fam187b	1.19
GGACCACCUAAGUUUAAGCTT against Pde6g	-0.557
CCAAGUCCCUUUGUGGUGUTT against Twnk	-0.749
GGAGAUCCGUUCAAGGGUUTT against Olfr557	0.73

Sequence	z-score
CCUUUGAAAAAGCUUGCCATT against Tor1aip2	0.0385
CCCAAUUAAUGAUCACCCATT against Tlcd2	-3.04 (active)
CCAUGGACCAAAUGAAGUUTT against Cd44	2.59 (active)
CGGUAUUUGUCUGUAUCCUTT against Npc2	-1.71
GCAACGACUCUAAUGACUUTT against Slc38a1	-0.515
GGAGGAGGAGCUGAAGAAATT against Atp12a	-0.679
GUUGUCCUCUUUGUCAUCATT against Olfr502	-3.63 (active)
GCACCAUCGACUAAUCAAATT against 1700029J07Rik	1.12
GCCAAGAAAAUCAAGUCUCTT against Pknox2	0.892
GGAGAAACUGAAACAAGCUTT against Gpc4	0.403
GGGAAACGUGAAUUAGUAATT against 1110051M20Rik	-1.23
GGGUUACCAGACUAACAAATT against Stfa3	0.763
GGUUGAAAAUGUUGUCAGGTT against Atpsckmt	-0.733
GGGUUAGGCCAGUUCUGAUTT against Reg3d	-2.08 (active)
GCUUACAAGUUGCUACUGGTT against Dnajc8	0.425
GGAGAAUAAUAAGCUGGAATT against Hap1	0.12
GCGAUUCCUAGAGCUGAGCTT against Git1	-2.5 (active)
GGGUUCAGAGGUCAUCAACTT against Lin37	-1.95
GGUAACUUUGAACUGAUCCTT against 1700030J22Rik	-1.17
CCUAUGAUUCAGCAAUACUTT against Col17a1	0.677
GCAUAACUCCCAUCCAUAGTT against Glra2	-0.622
GGGAAUAUUCAGUUGACAATT against Iigp1	-1.14

Sequence	z-score
CGUAUACUGUGAUUGAUAUTT against Lcn5	-0.647
GGUGUUCCUGGUGAAGCAATT against Camk1g	0.875
GGAUGGCUACCGAAAAAAUTT against Eif3c	0.967
CUCAGAUAUUCUUUUCCCATT against Olfr142	-1.25
GCAAUAGCAUACCUACCAUTT against Desi2	-0.228
GGUUGAAUCCUAAGAAUGUTT against Edc3	0.39
CGACUUUGGACAAAAAUUGTT against Kdm2a	0.638
GUCUUUGUUCAGGAGGUGATT against Ahnak	0.0593
GGACGAGAACGAUAAUUACTT against Dsc2	0.335
GGAUAGCUCAUGAUGCUGUTT against Usp13	-0.885
GGAACAGCAGCAGAGUGAATT against Gkap1	-1.09
CGCAGGUAUACAGGACUGCTT against Rhox8	2.33 (active)
GCAGCACGAACUGAUGACGTT against Plcd3	-2.18 (active)
GGGAAUUUACUGCAGGAUATT against Itln1	2.72 (active)
GGAACCUAUUGCUGUUUUATT against Map2k3	-0.756
CCGUCUUCACCUGAUACAGTT against Ube2d2b	0.501
GGAGAGAGAUUUUCAAUAUTT against Gtdc1	-0.41
GGGUAUUAAAACCUCACUUTT against 4931406H21Rik	-2.58 (active)
GGACCCUGCUUUUUAAAAATT against Harbi1	0.293
GGAGAUACUGAAAGAGGCCTT against C1qtnf12	-1.25
GGUUCAUGUCAUCUUUAACTT against Calr	-1.21
CGCACUUACCGUGUCCUAUTT against Homer3	0.0495

Sequence	z-score
GCAGAAAAACCUGUGAAAATT against Pcnp	1.57
GGCCUUCUAAAGCUGUGAUTT against 6330403K07Rik	-2.7 (active)
GGACAAUUACAACACUCAATT against Ablim3	-0.00526
GGAUCGAUCUGACAUCAAATT against Epyc	-0.31
GGACUCUGUAGUUGAAGAUTT against Pogz	-0.882
CCACUGUGCAAGAAGCACGTT against Ldb3	-0.129
GGAGCUACGAAGAGGAUCUTT against Wdr45b	-2.69 (active)
CGUAUCUUAUAUCAGGAAATT against Trem1	0.513
GGUGAAGAGACUGGAGAACTT against Cavin2	-0.277
GCCGUCAUCAUGGAAGGUUTT against Bace1	0.0589
GCAGACUAAAAUCACGACATT against Ednra	2.62 (active)
CCCUGGUGACUACGAGAAUTT against Chrna4	-0.462
GGCUGAUCUCUUUUGCCAGTT against Reg2	0.00409
GGAGAAAUUCUUCAAUGAGTT against Syt2	-0.19
GGUCUUGGUCCCUGAGAAATT against Ddit4l	0.23
GGAGGAUUCCCUCUAUAUUTT against Slc33a1	0.118
GGUAUUAUGACCAGAUUAUTT against Plxnb3	0.736
CCCAGAUACCUGGAAAACGTT against Fam189a1	-2.17 (active)
CGUCUUACACGGUUCAAAGTT against Tbc1d10a	0.809
GAAAAGAAUUCCAGAAGAUTT against Sec61g	1.19
GGAUAUUGUCUUUGUAGAATT against Kap	-0.565
GGUUAAAUGCCCGCCAACATT against Eif2ak4	-0.876

Sequence	z-score
GGACAAUUACAUCCAGCCUTT against 2610528J11Rik	-2.11 (active)
GCCUCUCAACAUGAAUUAATT against Gm9918	0.524
GGUACUGUCGGUAUCCCACTT against Gcc1	-1.62
CCUACACCUAGAAAUCUAGTT against Gpr3	1.52
GGGUCAGAUGGUACCAAGATT against Adamts18	0.0174
GGCAUAUCUGAGGUGAAUCTT against Sec23b	-1.57
GGUGUUUGGGCGGUUUGAATT against Snx15	-2.25 (active)
GCUGCAAUAGUCACUGGAGTT against H2-K1	0.115
CCGGAUUCGAGAGGUGAUGTT against Lrrc52	0.0804
GGCUGUCAAAACAGUGCUCTT against Hmgcs2	1.45
GGAAGUUAAGCAUAGUUUCTT against Flrt3	1.15
GGUCUACCAUUUCACCUUGTT against Cops4	1.19
GGUCAUUCAGUGGUGCACCTT against Skp1	-0.00227
CCUGGCCAUGUCGAAAGAUTT against Pla2g6	0.716
GCAAAUUAGGCUCUUAUCCTT against 4930402H24Rik	-0.333
GACUUCGGACAAAUGGUGCTT against Lce1f	2.27 (active)
CCUCUGUCUGCUAAUAAGATT against R3hdm4	1.01
GCACUUCAGUUUACAAAACTT against Mier3	-0.891
GGUUGGAUACUCGUCUUCATT against Olfr421-ps1	1.16
